The results in this text go back to PubChem BioAssay (NCATS).

SMILES strings stand for the structures. Records with an inconclusive call do not appear. Active and inactive are the calls of the source. The call rests on the fitted dose curve; in most records, active means well fitted curve in the direction sought with a large enough effect; inconclusive means small, poorly fitted or top-dose-only effect, or another doubt; inactive means no such curve, though single readings can be large; an effect the other way counts as inactive or inconclusive.

Experiment [1] concerns Zika virus NS2B-NS3 protease. As to the kind of experiment: Primary screen GU AMC qHTS for Zika virus inhibitors (AID 1347154). Further: nearly all actives have a fitted effect of over 70% in size. Further: potency means the concentration at half of the fitted maximal effect. The method, boiled down: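 Unlinked Zika NS2B hydrophilic domain–NS3 protease complex at 25 nM in 10 mM Tris-HCl pH 8.0, 0.01% Tween 20, with an AMC peptide substrate. Fluorescence change (340/450 nm) over 15 min at room temperature, normalized to controls, fitted to 4-parameter Hill.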

Experiment [2] concerns Zika virus NS2B-NS3 protease (unlinked complex). Kind of experiment: Primary screen GU Rhodamine qHTS for Zika virus inhibitors: Unlinked NS2B-NS3 protease assay (AID 1347159). Further: nearly all actives have a fitted effect of over 60% in size. Further: potency means the concentration at half of the fitted maximal effect. The gist of the method:
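Percent inhibition derives from the 15-min fluorescence change (ex 480, em 540 nm), normalized to no-enzyme and no-inhibitor wells. Reactions contained 25 nM NS2B-NS3 complex and 1.5 microM substrate in 10 mM Tris-HCl pH 8.0.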
For orientation: Quantitative high-throughput screening tests each substance at several concentrations.

Experiment [3] relates to Zika virus NS2B-NS3 protease (linked construct). As to the kind of experiment: Primary screen NINDS Rhodamine qHTS for Zika virus inhibitors (AID 1347160). Further: nearly all actives have a fitted effect of over 55% in size. Further: potency means the concentration at half of the fitted maximal effect. The gist of the method:
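In 10 mM Tris-HCl pH 8.0 containing 0.01% Tween 20, linked NS2B-NS3 protease (25 nM final) is exposed to test compounds for 15 min. Cleavage of 1.5 microM Rhodamine110 substrate is tracked by fluorescence over 15 min.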

Experiment [4] can be described thus: qHTS to identify inhibitors of the type 1 interferon - major histocompatibility complex class I in skeletal muscle: primary screen against the NCATS Mechanism Interrogation Plate v5.0 (MIPE) Libary (AID 1347411). Further: nearly all actives have a fitted effect of over 65% in size. The method, boiled down:
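Luminescence from HiBiT-tagged endogenous HLA-B*08:01 served as the MHC class I read-out. CRISPR-engineered C25cl48 human myoblasts received 4.0 ng/ml IFN-beta plus compound for 24 hrs, with an 11-point, 1:3 series topping at 46 uM final.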

Experiment [5] addresses Lysine-specific demethylase 5B (Homo sapiens) (UniProt Q9UGL1). As to the kind of experiment: Optimization screen for KDM5B Histone Demethylases FDH coupled qHTS against the LOPAC library (AID 1347166). The method, boiled down:
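KDM5BDeltaAP (200nM final) preincubated 10 min with compound, then 12.5uM H3K4Me3, 25uM a-ketoglutarate, ascorbate, Fe(II), NAD+ and FDH added; 50mM HEPES pH 7.5, 0.01% Tween-20. NADH fluorescence (340/450 nm) change over 30 min, room temperature.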

Experiment [6] in a line: qHTS to identify inhibitors of the type 1 interferon - major histocompatibility complex class I in skeletal muscle: primary screen against the NCATS LOPAC collection (AID 1347405).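 Further: lytic HiBiT luminescence reporting HLA-B protein level.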 The gist of the method:
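Luminescence from HiBiT fused to endogenous HLA-B in CRISPR-engineered human myoblasts served as the read-out. Cells received 4.0 ng/ml IFN-beta plus compound (seven concentrations, 1:4.3 steps, highest 46 uM final) for 24 hrs before lytic detection.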

Experiment [7] is described as follows: qHTS to identify inhibitors of the type 1 interferon - major histocompatibility complex class I in skeletal muscle: primary screen against the NCATS Pharmaceutical Collection (AID 1347407).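 Further: luminescence of HiBiT knocked into endogenous HLA-B as interferon-induced MHC class I level.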 The method, boiled down: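 Immortalized human myoblasts (C25cl48) with HiBiT knocked into endogenous HLA-B*08:01 were stimulated with 4.0 ng/ml IFN-beta and treated with compounds ([…] top 46 uM) for 24 hrs at 37 C. HiBiT lytic luminescence read.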

The nature of experiment [8]: qHTS for inhibitors of adenylyl cyclases using a fission yeast platform: a pilot screen against the NCATS LOPAC library (AID 1347410). The method, boiled down:
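S. pombe CHP2027 (AC9-GNAS-PDE4D2) carrying PKA-repressed fbp1-GFP, incubated 18 h at 30C in EMM with LOPAC compounds at up to 57 uM. GFP gain-of-signal read by laser scanning cytometry; DMSO negative control.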

Experiment [9] has as its target Protein phosphatase 1D (Homo sapiens) (UniProt O15297). Kind of experiment: RapidFire Mass Spectrometry qHTS Assay for Modulators of WT P53-Induced Phosphatase 1 (WIP1) (AID 1347424).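 Further: amount of dephosphorylated VEPPL-S-QETFS peptide product formed by WIP1; series mostly up to about 63 µM.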 The method, boiled down:
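10 nM WIP1 preincubated with compounds 1 hr at room temperature in pH 7.5 Tris buffer with 30 mM MgCl2, 1 mM TCEP; 2 uM VEPPL-pS-QETFS phosphopeptide for 5 min, formic acid quench; dephosphorylated product quantified by RapidFire MS against labelled standard.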

For experiment [10] the target is unchanged. Kind of experiment: Rhodamine-PBP qHTS Assay for Modulators of WT P53-Induced Phosphatase 1 (WIP1) (AID 1347425). The gist of the method: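 The read-out is the change in Rhodamine-PBP fluorescence (f1 - f0, ex 525/em 598 nm) as Pi is released, read each minute for 11 min. Final reaction: 5 nM WIP1, 10 uM phosphopeptide VEPPL-pS-QETFS, 10 uM Rh-PBP, 50 mM Tris-HCl pH 7.5, 30 mM MgCl2. Compound was preincubated with enzyme for 1 hour at room temperature.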

Experiment [11] in a line: Validation qHTS assay for inhibitors of Activation Induced Cytidine Deaminase (AID): UDG Counterscreen signal (AID 1347427). The method, boiled down:
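Counterscreen read of UDG activity (2 U/mL, 4/3x) in the FRET deamination format with AID (1 uM, 4/3x), DJC20/DJC23 substrates (250 nM, 4x), 4 h at room temperature. NaOH stop, fluorescence at 560 ex/665 em.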

A short description of experiment [12]: Vero cells viability qHTS for Zika virus inhibitors (AID 1347167). The gist of the method: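 Cells seeded at 2.5 x 10^5 cells/mL in DMEM with 4% FBS and attached overnight at 37 degrees C, then exposed to compound for 24 to 48 hours. Viability read as ATP content by CellTiter Glo luminescence.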
Experiment [13] in a line: Tertiary RLuc qRT-PCR qHTS assay for Zika virus inhibitors (AID 1347169). Further: potency means the concentration at half of the fitted maximal effect; nearly all actives have a fitted effect of over 55% in size. The method, boiled down:
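Vero cells (1,000/well) infected with recombinant ZIKV-RLuc (Cambodian) at MOI 1-2 after compound addition, 48-72 hrs at 37 degrees C. Live-cell Renilla luciferase substrate added; luminescence read after 1-1.5 hrs.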
(In qPCR the cycle at which signal appears reflects the starting amount.)

Sequence of Protein phosphatase 1D (Homo sapiens) (O15297 whole entry, looked up): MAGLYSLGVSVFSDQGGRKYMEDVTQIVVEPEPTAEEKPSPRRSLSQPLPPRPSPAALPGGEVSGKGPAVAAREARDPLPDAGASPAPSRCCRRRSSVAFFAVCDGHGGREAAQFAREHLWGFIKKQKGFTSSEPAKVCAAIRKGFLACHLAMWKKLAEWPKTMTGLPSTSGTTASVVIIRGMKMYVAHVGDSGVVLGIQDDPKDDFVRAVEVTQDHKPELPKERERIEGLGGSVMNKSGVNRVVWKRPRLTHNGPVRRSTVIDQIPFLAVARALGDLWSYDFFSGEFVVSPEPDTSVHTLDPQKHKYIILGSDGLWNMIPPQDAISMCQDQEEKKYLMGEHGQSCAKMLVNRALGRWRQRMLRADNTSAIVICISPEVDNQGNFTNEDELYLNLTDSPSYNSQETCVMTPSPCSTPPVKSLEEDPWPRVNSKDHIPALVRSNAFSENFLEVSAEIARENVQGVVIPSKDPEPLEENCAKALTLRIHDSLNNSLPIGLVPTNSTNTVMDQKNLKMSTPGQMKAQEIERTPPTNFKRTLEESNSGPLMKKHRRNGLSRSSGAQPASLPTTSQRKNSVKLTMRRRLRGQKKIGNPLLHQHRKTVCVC
Sequence of Lysine-specific demethylase 5B (Homo sapiens) (Q9UGL1 whole entry, looked up): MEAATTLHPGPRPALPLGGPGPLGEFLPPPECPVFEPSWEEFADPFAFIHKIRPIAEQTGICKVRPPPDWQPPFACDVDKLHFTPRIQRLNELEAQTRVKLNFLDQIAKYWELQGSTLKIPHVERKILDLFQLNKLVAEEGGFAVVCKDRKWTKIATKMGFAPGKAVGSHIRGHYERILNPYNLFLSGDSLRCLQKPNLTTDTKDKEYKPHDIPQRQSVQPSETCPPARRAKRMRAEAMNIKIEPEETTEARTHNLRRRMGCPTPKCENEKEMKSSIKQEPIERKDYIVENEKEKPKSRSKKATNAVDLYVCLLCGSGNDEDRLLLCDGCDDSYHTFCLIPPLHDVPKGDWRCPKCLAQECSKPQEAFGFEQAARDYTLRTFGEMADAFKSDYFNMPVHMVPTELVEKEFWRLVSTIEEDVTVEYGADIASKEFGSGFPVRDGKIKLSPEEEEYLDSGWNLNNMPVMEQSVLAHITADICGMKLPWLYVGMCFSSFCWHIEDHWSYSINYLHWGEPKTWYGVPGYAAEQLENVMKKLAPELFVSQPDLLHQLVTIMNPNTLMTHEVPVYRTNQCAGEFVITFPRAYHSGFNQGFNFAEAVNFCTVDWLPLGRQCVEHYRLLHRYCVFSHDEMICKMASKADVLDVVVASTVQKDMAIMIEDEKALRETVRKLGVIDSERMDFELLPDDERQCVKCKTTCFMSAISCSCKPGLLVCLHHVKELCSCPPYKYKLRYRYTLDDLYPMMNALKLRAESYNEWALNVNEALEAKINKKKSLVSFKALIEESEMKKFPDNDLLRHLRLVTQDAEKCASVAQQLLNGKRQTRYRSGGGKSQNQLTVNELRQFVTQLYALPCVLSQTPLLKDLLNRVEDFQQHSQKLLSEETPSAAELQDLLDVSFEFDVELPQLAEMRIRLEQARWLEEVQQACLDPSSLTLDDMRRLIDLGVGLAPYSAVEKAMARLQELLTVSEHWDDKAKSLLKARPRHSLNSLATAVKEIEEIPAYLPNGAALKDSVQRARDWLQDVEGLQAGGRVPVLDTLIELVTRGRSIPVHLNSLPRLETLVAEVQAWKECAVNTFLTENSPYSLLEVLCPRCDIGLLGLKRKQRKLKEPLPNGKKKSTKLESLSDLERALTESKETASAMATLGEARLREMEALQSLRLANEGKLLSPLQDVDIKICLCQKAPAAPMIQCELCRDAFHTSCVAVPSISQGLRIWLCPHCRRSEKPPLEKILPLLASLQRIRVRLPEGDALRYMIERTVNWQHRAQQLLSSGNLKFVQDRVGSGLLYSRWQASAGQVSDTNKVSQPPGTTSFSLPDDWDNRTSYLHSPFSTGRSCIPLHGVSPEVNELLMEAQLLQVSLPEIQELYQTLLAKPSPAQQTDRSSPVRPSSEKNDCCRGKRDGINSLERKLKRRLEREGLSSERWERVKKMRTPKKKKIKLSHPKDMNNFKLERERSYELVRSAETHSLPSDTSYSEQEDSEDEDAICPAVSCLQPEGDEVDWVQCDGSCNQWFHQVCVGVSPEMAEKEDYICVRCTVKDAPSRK

As for `CNCc1ccc(-c2[nH]c3cc(F)cc4c3c2CCNC4=O)cc1`, in experiment [1], the Potency was 24.1 µM (active). Also, the Potency entry in [2] and in experiment [3] was “inactive” throughout.

With `CCOC(=O)C1=C[C@@]2(CC)CCCN3CCc4c(n1c1ccccc41)[C@H]32`, the Potency result in [1] is “inactive”.

As to `O=c1[nH]c(-c2ccc(C(F)(F)F)cc2)nc2c1CSCC2`, the Potency result in [1], in [2], in experiment [3] and in [4] was “inactive” throughout.

`CN(C)C(=O)c1ccc(S(=O)(=O)c2ccc(NC(=O)[C@@](C)(O)C(F)(F)F)c(Cl)c2)cc1`: the Potency entry in experiment [1], in experiment [2], in experiment [3] and in experiment [4] was “inactive” in each case.

On to `COc1ccccc1[C@H](c1cccc2ccccc12)[C@@](C)(C#N)C(=O)N1CCC(c2cccc(C(F)(F)F)c2)CC1`, for which the Potency entry in experiment [1], in experiment [2], in experiment [3] and in [4] was “inactive” in each case.

As to `CNC(=O)c1ccc(C)c(-n2c(C)cc(OCc3ccc(F)cc3F)c(Br)c2=O)c1`, the Potency entry in [1], in experiment [2], in [3] and in experiment [4] was “inactive” each time.

Consider `C[C@@H]1CN(Cc2ccc(F)cc2)[C@@H](C)CN1C(=O)c1cc2c(C(=O)C(=O)N(C)C)cn(C)c2cc1Cl`, for which the Potency result in experiment [1], in experiment [2], in experiment [3] and in [4] was “inactive” in each case.

With `COc1ccc2c3n(c(=NC(=O)c4cccnc4)nc2c1OC)CCN3`, the Potency result in experiment [1] is “inactive”.

`CC(C=CC1=C(C)CCCC1(C)C)=CC=CC(C)=CC(=O)O`: the Potency result in experiment [1] is “inactive”.

Turning to `O=C(Nc1ccc(F)c(C(F)(F)F)c1)Nc1nnc(-c2ccncc2)s1`, the Potency result in experiment [1] and in [4] was “inactive” each time. Moreover, the Potency in [2] was 8.91 µM (active); in experiment [3], 2.82 µM (active).

Regarding `CC(C)NCC(O)COc1ccc(COCCOC(C)C)cc1` (stereo not drawn), the Potency entry in [1], in experiment [6] and in experiment [9] was “inactive” throughout. The result in experiment [5], in experiment [7], in [8], in [10] and in [11] was inactive.

Take `CCOC(=O)C1=C[C@]2(CC)CCCN3CCc4c(n1c1ccccc41)[C@@H]32`: the Potency entry in [1], in [6] and in [9] was “inactive” throughout. Besides, the result in experiment [5], in experiment [7], in experiment [8] and in experiment [11] was inactive.

Take `O=C1CCc2cc(OCCCCc3nnnn3C3CCCCC3)ccc2N1`: the Potency entry in experiment [1], in [6], in experiment [4] and in experiment [9] was “inactive” throughout. For the same molecule, the molecule was called inactive in [5], in experiment [7], in [8], in experiment [10] and in [11].

`Clc1cccc(Cl)c1NC1=NCCN1`: the Potency entry in experiment [1], in [6] and in [9] was “inactive” each time. Also, the molecule was classed as inactive in experiment [5], in experiment [7], in [8] and in experiment [11].

On to `CC(C)(C)NCC(O)c1ccc(O)c(CO)c1` (stereo not drawn), for which the Potency result in [1], in [6], in [4] and in [9] was “inactive” throughout. The call in [5], in experiment [7], in [8] and in experiment [11] was inactive.

On to `NC(=O)c1cnccn1`, for which the Potency result in experiment [1], in experiment [6], in experiment [4] and in experiment [9] was “inactive” throughout. Further, the molecule was called inactive in [5], in experiment [7], in experiment [8] and in experiment [11].

For `Nc1nc2ccc(OC(F)(F)F)cc2s1`, the Potency result in experiment [1], in experiment [6], in experiment [4] and in experiment [9] was “inactive” each time. Moreover, the molecule was called inactive in [5], in experiment [7], in [8] and in experiment [11].

For `O=c1[nH]cnc2[nH]ncc12`, the Potency entry in experiment [1], in experiment [6], in [4] and in experiment [9] was “inactive” each time. The result in experiment [5], in [7], in [8] and in experiment [11] was inactive.

For the molecule `Cn1cnc([N+](=O)[O-])c1Sc1ncnc2nc[nH]c12`, the Potency result in experiment [1], in experiment [6], in experiment [4] and in experiment [9] was “inactive” each time. Also, the result in experiment [5], in experiment [12], in experiment [7], in [8] and in [11] was inactive. Moreover, the Potency in experiment [13] was 26.9 µM (active).

In the case of `OC(CCN1CCCCC1)(c1ccccc1)C1CC2C=CC1C2` (stereo not drawn), the Potency result in [1], in experiment [6], in experiment [4] and in experiment [9] was “inactive” each time. The outcome in experiment [5], in experiment [7], in [8] and in experiment [11] was inactive.

For the molecule `CC[C@@H](C)[C@H](NC(=O)[C@H](CC1CCCCC1)NC(=O)c1ccno1)C(=O)N1CCC2(CCc3ccccc32)CC1`, the Potency entry in [1], in experiment [3] and in experiment [4] was “inactive” each time.

In the case of `O=C(Nc1cccnc1)N1CCC(Cc2cccc(Oc3ccc(C(F)(F)F)cn3)c2)CC1`, the Potency result in experiment [1] and in experiment [3] was “inactive” throughout.

`CCCS(=O)(=O)Nc1ccc(F)c(C(=O)c2c[nH]c3ncc(-c4ccc(Cl)cc4)cc23)c1F`: the Potency entry in experiment [1] and in [3] was “inactive” throughout.

Turning to `C[C@H](NC(=O)Cc1cc(F)cc(F)c1)C(=O)N[C@@H]1C(=O)N(C)c2ccccc2-c2ccccc21`, the Potency entry in experiment [1] and in [3] was “inactive” in each case.

On to `NCCCC(N)(C(=O)O)C(F)F` (stereo not drawn), for which the Potency entry in experiment [1], in experiment [6], in [4] and in [9] was “inactive” throughout. Also, the outcome in experiment [5], in [7], in experiment [8] and in experiment [11] was inactive.

As for `CNC[C@H](O)c1cccc(O)c1`, the Potency entry in [1], in [6], in [4] and in experiment [9] was “inactive” throughout. In addition, the call in experiment [5], in experiment [7], in experiment [8] and in experiment [11] was inactive.

`COc1cc2nccc(Oc3ccc(NC(=O)NC4CC4)c(Cl)c3)c2cc1C(N)=O`: the Potency entry in experiment [1] and in [3] was “inactive” in each case.
